This is one part of a sample in which hits are shown more often than they occur.
VACV E9 pol inh: inhibitors of vaccinia virus processive DNA synthesis (E9 polymerase). normalized absorbance, % (test concentration not listed). in vitro processive DNA synthesis, absorbance read-out; hits give low values. hit rate 0.94% among 46,000. AID 493162; in the data active = normalized absorbance mostly below about 85%, no sharp cut-off; inactive = mostly above about 86%
An asterisk follows results filed as active.

SMILES	VACV E9 pol inh
O=C(Nc1ccccc1)Nc1ccc(Br)cc1	100.4
CCOc1ccc(NC(=O)CN2C(=O)S/C(=C/c3ccc(Cl)cc3)C2=O)cc1	98.7
CCOC(=O)c1cc(-c2ccccc2)n(CCC(=O)O)c1C	88.3
Cc1ccc(CCNC(=O)c2cc3c(=O)oc4ccc(C)cc4c3s2)cc1	102.9
COC(=O)CCN1C(=O)/C(=C/c2ccccc2)SC1=S	86.7
Cc1nc2ccccc2c2oc(C(=O)N3CCC(C)CC3)cc12	96.7
O=C(/C=C/c1ccco1)/C=C/c1ccco1	8.6*
CC1=CC(c2ccc(F)cc2)C(C(=O)O)(C(=O)n2nc(C)cc2C)CC1 (stereo not given)	99.3
COC(=O)c1cc2ccc3c(c2oc1=O)CN(Cc1ccccc1)CO3	105.0
CC(=O)Nc1cccc(-c2nc3ccccc3[nH]2)c1	89.5
c1ccc(N=C2OCC(COc3ccccc3)S2)cc1 (stereo not given)	99.4
CC(c1ccccc1)N1C(=O)NC(=O)/C(=C/c2coc3ccccc3c2=O)C1=O (stereo not given)	91.4
NNc1ccc(Cl)c(Cl)c1	85.1
NCCCc1nc2ccc(Cc3ccc4nc(CCCN)[nH]c4c3)cc2[nH]1	77.4
O=C(/C=C/c1ccc(-c2cccs2)s1)N1CCSCC1	95.3
COc1ccc2c(Cl)c(C(=O)Nc3ccc(C(N)=O)cc3)sc2c1	103.5
Cc1ccc2oc(=O)c3cc(C(=O)NCCCN4CCCCCC4)sc3c2c1	68.2*
Cc1nn(C)c(C)c1NC(=O)/C=C/c1ccco1	103.0
COc1ccc2c(ccc(/C=C3\Sc4ccccc4N3C)[n+]2C)c1	19.8*
O=C(/C=C/c1ccco1)Nc1cccc(NC(=O)/C=C/c2ccco2)n1	84.8*
CN1CCN(c2ncnc3sc(-c4ccccc4)cc23)CC1	50.4*
Cc1sc2ncn(C(C)C(=O)O)c(=O)c2c1C (stereo not given)	104.0
CCc1nonc1NC(=O)c1ccc(C)cc1	101.5
Cc1cc(Br)ccc1OCC(=O)N1CCc2ccccc21	107.1
Cc1c(N=Cc2cc(Br)cc(Br)c2O)cccc1C(=O)O	44.9*
SMILES	VACV E9 pol inh
NC(=O)c1ccccc1NC(=O)COc1ccc2oc3c(c2c1)CCCC3	104.8
CN(CC(O)Cn1c2ccccc2c2ccccc21)S(C)(=O)=O (stereo not given)	109.4
O=C(Cc1cccc2ccccc12)Nc1ccc(N2CCOCC2)c(Cl)c1	97.2
CCn1cc(CCCC(=O)O)c2ccccc21	104.2
CCOC(=O)CSc1nc(C2CC2)cc(-c2ccccc2)c1C#N	99.0
CN(C)CC(O)Cn1c2ccc(Br)cc2c2cc(Br)ccc21 (stereo not given)	26.6*
CNC(=O)CCc1cn(Cc2ccc(C)cc2)c2ccccc12	95.7
COc1cccn(CC(=O)NN)c1=O	93.0
COc1ccc(OC)c(S(=O)(=O)N2CCCC2)c1	99.3
Cn1c(SCc2ccccc2)nc2c([nH]c3ccccc32)c1=O	97.2
Cc1ccc(CNC(=O)c2oc3ccccc3c2-n2cccc2)cc1	108.3
Cc1cccc2nc(CSCc3ccco3)cn12	79.8
O=C(Cc1cn2ccsc2n1)Nc1ccccc1	101.2
Cc1c(NC(=O)CCN2C(=S)NC(C)(C)CC2C)c(=O)n(-c2ccccc2)n1C (stereo not given)	91.4
CC(C)(C)c1ccc(-c2nnc(-c3ccccc3NC(=O)CCC(=O)O)o2)cc1	99.0
CN(C)C=NC(=O)c1ccc(-c2cccs2)s1	80.2*
CN(C)C=NC(=S)c1ccc(-c2cccs2)s1	77.8*
O=C(Nc1ccc2cn[nH]c2c1)c1cc(=O)c2ccccc2o1	95.5
CC(C)(C)NC(=O)COc1ccc(CNC2C3CC4CC(C3)CC2C4)cc1 (stereo not given)	99.8
CC(C)Nc1ccc(Nc2ccccc2)cc1	96.5
O=C(CSc1c[nH]c2ccccc12)N1CCc2ccccc21	99.8
c1ccc(-c2nc3cc(NCc4cccnc4)ccc3o2)cc1	100.2
COc1ccccc1NC(=O)c1cn(-c2ccccc2)nc1-c1cccnc1	77.3
CCc1c(C)c(C#N)c2nc3ccccc3n2c1NCc1ccccc1	99.7
CCOC(=O)c1cnc2ccc(C(=O)OC)cc2c1NCCN(C)C	51.5*
SMILES	VACV E9 pol inh
Cc1ccc2nc(Cl)c3cc(C(=O)N(CCN(C)C)Cc4ccco4)sc3c2c1	52.7*
O=c1cc(-c2ccccc2)oc2cc(Cl)ccc12	98.4
CCOC(=O)C1CCCN(C(=O)CSc2ccc3ccccc3c2)C1 (stereo not given)	93.8
COc1cc(C(=O)NCc2cccnc2)ccc1OCc1ccc(Cl)cc1	100.8
Cc1c(O)ccc(-c2n[nH]c(C(F)(F)F)c2Oc2ccccc2)c1O	93.0
CC1=C(C)C2C(=O)N=C(c3ccc(-c4ccc(C(=O)O)cc4)o3)N=C2S1 (stereo not given)	90.2
NC(=O)NC(=O)Cc1ccccc1	101.6
COc1ccc(OCC2c3cc(OC)c(OC)cc3CCN2C(=O)C(C)C)cc1 (stereo not given)	96.3
O=C1NC(=Nc2ccccc2)S/C1=C\c1ccccc1	87.5
COc1cccc(C=Nc2cccc(C(=O)O)c2C)c1O	93.6
O=C(Nc1ccccc1-c1nc2ccccc2[nH]1)C1=COCCO1	91.8
COc1ccc(-c2cc3c(S(=O)(=O)c4ccccc4)cc(NC(=O)c4ccco4)cc3n2C)cc1	108.8
CN1/C(=C/C=C/c2oc3ccccc3[n+]2C)Oc2ccccc21	89.0*
Cc1cc(-c2nn(C)c(=O)c3ccccc23)cc(C)c1OCC(=O)NN	105.8
CC1CCN(C(=O)COC(=O)c2ccc(OC(F)(F)F)cc2)CC1	103.8
O=C1C(=Nc2cccnc2)c2ccccc2N1CN1CCOCC1	99.7
O=C(NC1CCCCC1)c1cc2c(=O)[nH]c3ccccc3c2s1	99.8
CCOC(=O)c1c(-c2ccccc2)csc1NC(=O)C(F)(F)F	77.1
Nc1cc(=O)n(Cc2ccccc2)c(=O)n1-c1ccccc1	96.0
COC(=O)CSc1nc(-c2ccccc2)cc(-c2ccccc2)c1C#N	99.3
CCn1c(CNC(=O)c2ccc(OC)c(OC)c2)nc2ccccc21	94.3
Cc1ccc(CN2C(=O)N/C(=C\c3cn(CC(=O)N4CCOCC4)c4ccccc34)C2=O)cc1	100.4
Cc1cccc(OCC(=O)NC(Cc2c[nH]c3ccccc23)C(=O)O)c1 (stereo not given)	99.4
CCN1/C(=C\C=C\C(=O)c2ccccc2OC)Sc2ccccc21	110.6
Cc1nn(-c2ccccc2)c(C)c1Sc1ccccc1	100.2
SMILES	VACV E9 pol inh
O=C(NCC1OCCc2ccccc21)c1ccc(NC(=O)c2ccco2)cc1 (stereo not given)	100.0
Cc1c(C(=O)/C=C/N(C)C)sc(=S)n1CCc1ccc(Cl)cc1	97.9
CC1CCCCN1C(=O)CSc1nnc(-c2ccccc2)o1 (stereo not given)	95.3
CCOC(=O)c1cc(-c2ccccc2)n(-c2cccc(C(=O)N3CCCC3)c2)c1C	78.2
CC1CCc2nc(SC3CC(=O)C4OCC3O4)nc(C(F)(F)F)c2C1 (stereo not given)	99.7
O=C(COC(=O)/C=C/c1cccc(Cl)c1)NC1CCCCC1	97.0
CCOC(=O)c1cc(-c2ccccc2)n(-c2ccc(C(=O)O)cc2)c1C	60.6*
Clc1ccc(-c2nnc(C3CCC(c4ccccc4)CC3)o2)cc1 (stereo not given)	100.1
Clc1c2c(nn1-c1ccccc1)CCCC2	101.9
O=C(NCC1CCCO1)Nc1ccc(Cl)cc1 (stereo not given)	79.5
Cc1ccc2oc(=O)c3cc(C(=O)NCCN4CCN(Cc5ccccc5)CC4)sc3c2c1	98.3
Cc1ccc(C(=O)c2cccs2)s1	99.1
Cc1cccc(NC(=O)CCC(=O)O)c1	100.3
O=C(Nc1cccc(Cl)c1)c1ccc2c(Cl)c3c(nc2c1)CCCC3	99.0
CCN1CN=C(Nc2nc(C)c3cc(C)ccc3n2)NC1	48.6*
Cc1onc(C(=O)N(C)C)c1-c1ccnc(=S)[nH]1	87.7*
CC(=C\c1ccccc1)/C=C1/SC(=O)NC1=O	99.3
CN1CN=C(SCc2cccc(C#N)c2)NC1	76.1*
CC(=O)Nc1sccc1C(=O)O	91.6
Cc1ccc(S(=O)(=O)NC(=O)c2c(C)cc3ccccn23)cc1	101.9
